# From paper PMC11024108
# How the values were obtained:
# Test in all cases: cross-link between two proteins; cross-linking mass spectrometry
# Gamma-enolase = Gamma-enolase (UniProt P17183)
# [1] = target: Gamma-soluble NSF attachment protein (UniProt Q9CWZ7)
# Glutamate receptor 2 = Glutamate receptor 2 (UniProt P23819)
# [2] = target: Glyceraldehyde-3-phosphate dehydrogenase (UniProt P16858)
# [3] = target: Guanine nucleotide-binding protein G(I)/G(S)/G(O) subunit gamma-5 (UniProt P63218)
# [4] = target: Guanine nucleotide-binding protein G(I)/G(S)/G(T) subunit beta-1 (UniProt P62874)
# [5] = target: Guanine nucleotide-binding protein subunit beta-4 (UniProt Q9HAV0)
# [6] = target: Heat shock cognate 71 kDa protein (UniProt P11142)
# [7] = target: Heat shock cognate 71 kDa protein (UniProt P63017)
# [8] = target: Hemoglobin subunit beta-1 (UniProt P02088)
# Sequence of Hemoglobin subunit beta-1 (P02088 whole entry): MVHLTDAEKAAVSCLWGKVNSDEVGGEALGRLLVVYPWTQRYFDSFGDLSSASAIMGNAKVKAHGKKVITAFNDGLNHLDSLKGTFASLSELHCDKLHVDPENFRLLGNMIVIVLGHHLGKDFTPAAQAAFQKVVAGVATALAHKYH
# Histone H2B type 1-H = Histone H2B type 1-H (UniProt Q93079)
# [9] = target: Hyaluronan and proteoglycan link protein 1 (UniProt Q9QUP5)
# [10] = target: Insulin-like growth factor 1 receptor (UniProt Q60751)
# Intersectin-1 = Intersectin-1 (UniProt Q9Z0R4)
# Sequence of Intersectin-1 (Q9Z0R4 whole entry, canonical isoform): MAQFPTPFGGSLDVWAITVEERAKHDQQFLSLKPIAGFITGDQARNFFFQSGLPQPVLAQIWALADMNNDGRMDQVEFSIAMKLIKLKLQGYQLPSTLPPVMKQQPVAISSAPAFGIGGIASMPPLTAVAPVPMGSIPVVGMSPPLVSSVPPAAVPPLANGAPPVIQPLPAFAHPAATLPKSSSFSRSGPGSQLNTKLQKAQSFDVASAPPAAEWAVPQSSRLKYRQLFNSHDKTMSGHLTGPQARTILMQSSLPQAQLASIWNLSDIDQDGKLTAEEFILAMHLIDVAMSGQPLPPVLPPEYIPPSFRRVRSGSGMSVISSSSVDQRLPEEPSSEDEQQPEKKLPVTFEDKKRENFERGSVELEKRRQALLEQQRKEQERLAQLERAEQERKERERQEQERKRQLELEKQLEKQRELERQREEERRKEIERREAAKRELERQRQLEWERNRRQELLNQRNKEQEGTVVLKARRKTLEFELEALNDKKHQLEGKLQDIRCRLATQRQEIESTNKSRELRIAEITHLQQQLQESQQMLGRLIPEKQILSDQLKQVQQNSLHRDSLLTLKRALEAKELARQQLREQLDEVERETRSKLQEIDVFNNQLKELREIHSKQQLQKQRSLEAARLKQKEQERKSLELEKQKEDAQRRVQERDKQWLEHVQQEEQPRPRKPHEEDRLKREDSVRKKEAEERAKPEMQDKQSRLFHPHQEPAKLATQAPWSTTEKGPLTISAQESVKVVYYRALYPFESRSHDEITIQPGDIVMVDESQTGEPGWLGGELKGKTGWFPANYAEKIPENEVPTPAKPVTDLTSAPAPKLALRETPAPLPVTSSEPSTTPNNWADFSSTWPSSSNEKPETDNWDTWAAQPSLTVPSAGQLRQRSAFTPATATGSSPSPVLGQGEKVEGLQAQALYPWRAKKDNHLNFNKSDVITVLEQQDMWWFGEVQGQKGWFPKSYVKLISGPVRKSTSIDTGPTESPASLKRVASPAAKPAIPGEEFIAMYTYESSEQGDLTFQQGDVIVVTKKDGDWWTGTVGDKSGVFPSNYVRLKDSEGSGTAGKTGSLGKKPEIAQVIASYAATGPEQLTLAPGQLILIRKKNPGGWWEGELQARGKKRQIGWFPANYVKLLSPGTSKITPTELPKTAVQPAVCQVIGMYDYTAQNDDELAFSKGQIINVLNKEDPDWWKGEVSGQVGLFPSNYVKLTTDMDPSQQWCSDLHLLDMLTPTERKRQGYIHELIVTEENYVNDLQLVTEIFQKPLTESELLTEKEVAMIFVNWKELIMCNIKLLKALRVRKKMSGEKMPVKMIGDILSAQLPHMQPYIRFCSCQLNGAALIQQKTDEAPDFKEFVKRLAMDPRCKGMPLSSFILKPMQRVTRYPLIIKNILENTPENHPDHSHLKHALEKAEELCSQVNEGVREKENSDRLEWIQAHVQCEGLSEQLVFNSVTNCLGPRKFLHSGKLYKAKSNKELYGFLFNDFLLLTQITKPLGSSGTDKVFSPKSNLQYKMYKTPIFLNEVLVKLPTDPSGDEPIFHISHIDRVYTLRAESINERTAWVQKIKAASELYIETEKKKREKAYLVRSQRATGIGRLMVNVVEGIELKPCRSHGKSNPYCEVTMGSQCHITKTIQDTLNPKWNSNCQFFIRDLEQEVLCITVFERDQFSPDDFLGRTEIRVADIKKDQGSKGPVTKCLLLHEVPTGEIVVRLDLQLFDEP
# [11] = target: Kinesin heavy chain isoform 5C (UniProt P28738)
# Kinesin light chain 2 = Kinesin light chain 2 (UniProt O88448)
# [12] = target: Lanosterol 14-alpha demethylase (UniProt Q16850)
# [13] = target: Lysocardiolipin acyltransferase 1 (UniProt Q6UWP7)
# [14] = target: Limbic system-associated membrane protein (UniProt Q8BLK3)
# [15] = target: Melanoma inhibitory activity protein 2 (UniProt Q91ZV0)
# [16] = target: Microtubule-associated protein 1A (UniProt Q9QYR6)
# [17] = target: Mitochondrial import inner membrane translocase subunit TIM16 (UniProt Q9Y3D7)
# Sequence of Mitochondrial import inner membrane translocase subunit TIM16 (Q9Y3D7 whole entry): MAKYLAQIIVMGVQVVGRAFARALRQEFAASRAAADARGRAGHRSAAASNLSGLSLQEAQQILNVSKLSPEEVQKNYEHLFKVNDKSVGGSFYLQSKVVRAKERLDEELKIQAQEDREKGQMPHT
# [18] = target: Mitochondrial import inner membrane translocase subunit Tim9 (UniProt Q9Y5J7)
# [19] = target: Monocarboxylate transporter 1 (UniProt P53985)
# Myosin light chain 6B = Myosin light chain 6B (UniProt Q8CI43)
# Myosin-14 = Myosin-14 (UniProt Q6URW6)
# Myosin-9 = Myosin-9 (UniProt Q8VDD5)
# Sequence of Myosin-9 (Q8VDD5 whole entry): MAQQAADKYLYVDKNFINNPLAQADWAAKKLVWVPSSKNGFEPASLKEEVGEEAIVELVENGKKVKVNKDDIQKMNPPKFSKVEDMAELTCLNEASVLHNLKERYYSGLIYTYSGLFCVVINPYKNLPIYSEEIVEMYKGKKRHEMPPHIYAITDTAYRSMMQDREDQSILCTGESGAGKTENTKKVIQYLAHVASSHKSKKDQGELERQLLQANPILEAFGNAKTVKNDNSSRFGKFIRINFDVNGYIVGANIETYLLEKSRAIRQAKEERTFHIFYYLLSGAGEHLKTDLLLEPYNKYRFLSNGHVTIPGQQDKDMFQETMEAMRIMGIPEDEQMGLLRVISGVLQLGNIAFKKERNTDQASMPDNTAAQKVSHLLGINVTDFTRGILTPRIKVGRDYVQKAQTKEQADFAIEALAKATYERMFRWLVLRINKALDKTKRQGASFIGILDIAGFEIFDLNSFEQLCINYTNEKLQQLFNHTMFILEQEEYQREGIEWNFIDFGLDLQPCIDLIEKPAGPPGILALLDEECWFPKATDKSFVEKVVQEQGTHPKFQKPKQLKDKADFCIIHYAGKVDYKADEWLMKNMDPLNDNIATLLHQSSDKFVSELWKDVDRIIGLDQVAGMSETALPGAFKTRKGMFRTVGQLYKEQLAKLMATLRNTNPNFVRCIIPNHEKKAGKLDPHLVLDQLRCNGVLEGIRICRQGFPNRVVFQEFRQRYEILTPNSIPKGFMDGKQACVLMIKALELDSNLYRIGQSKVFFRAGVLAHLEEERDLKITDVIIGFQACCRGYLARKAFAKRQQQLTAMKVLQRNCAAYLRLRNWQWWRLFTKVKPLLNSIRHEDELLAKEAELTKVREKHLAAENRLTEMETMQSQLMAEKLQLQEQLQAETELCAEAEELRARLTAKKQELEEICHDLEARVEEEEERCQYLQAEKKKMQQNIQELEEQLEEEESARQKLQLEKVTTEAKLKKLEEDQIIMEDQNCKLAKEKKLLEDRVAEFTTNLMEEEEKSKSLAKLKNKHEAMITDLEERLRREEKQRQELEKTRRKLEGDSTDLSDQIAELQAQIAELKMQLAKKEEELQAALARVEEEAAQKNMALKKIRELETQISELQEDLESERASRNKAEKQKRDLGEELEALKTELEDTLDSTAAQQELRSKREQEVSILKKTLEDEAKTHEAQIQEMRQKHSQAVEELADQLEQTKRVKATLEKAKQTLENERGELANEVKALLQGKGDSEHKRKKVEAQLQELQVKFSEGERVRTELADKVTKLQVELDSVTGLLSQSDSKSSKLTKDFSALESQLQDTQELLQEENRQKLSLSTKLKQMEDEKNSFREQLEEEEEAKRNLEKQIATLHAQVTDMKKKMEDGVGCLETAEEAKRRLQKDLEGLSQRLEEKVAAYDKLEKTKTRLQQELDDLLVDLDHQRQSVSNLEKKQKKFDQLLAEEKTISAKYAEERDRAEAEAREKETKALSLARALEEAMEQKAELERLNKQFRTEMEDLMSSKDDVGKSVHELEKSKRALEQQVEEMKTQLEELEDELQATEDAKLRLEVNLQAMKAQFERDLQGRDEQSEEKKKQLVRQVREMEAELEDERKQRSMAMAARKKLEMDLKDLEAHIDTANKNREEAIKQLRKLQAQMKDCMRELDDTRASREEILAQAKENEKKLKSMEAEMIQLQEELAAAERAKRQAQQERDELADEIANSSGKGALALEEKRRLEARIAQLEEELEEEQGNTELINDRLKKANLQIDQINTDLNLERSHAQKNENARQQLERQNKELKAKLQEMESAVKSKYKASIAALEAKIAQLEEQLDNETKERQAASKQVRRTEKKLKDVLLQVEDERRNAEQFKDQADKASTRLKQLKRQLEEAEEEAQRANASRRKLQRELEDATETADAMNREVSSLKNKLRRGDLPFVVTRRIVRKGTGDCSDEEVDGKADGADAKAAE
# Sequence of Membrane-associated progesterone receptor component 1, O00264 (O00264 whole entry): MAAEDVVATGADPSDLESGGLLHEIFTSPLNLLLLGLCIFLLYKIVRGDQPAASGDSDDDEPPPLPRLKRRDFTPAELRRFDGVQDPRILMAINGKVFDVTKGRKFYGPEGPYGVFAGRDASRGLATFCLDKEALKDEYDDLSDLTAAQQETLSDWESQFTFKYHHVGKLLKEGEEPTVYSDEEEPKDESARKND
# Sequence of Guanine nucleotide-binding protein G(I)/G(S)/G(O) subunit gamma-5 (P63218 whole entry): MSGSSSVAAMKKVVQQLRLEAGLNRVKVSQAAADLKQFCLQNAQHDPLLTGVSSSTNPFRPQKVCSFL
# Sequence of Heat shock protein HSP 90-beta, P08238 (P08238 whole entry): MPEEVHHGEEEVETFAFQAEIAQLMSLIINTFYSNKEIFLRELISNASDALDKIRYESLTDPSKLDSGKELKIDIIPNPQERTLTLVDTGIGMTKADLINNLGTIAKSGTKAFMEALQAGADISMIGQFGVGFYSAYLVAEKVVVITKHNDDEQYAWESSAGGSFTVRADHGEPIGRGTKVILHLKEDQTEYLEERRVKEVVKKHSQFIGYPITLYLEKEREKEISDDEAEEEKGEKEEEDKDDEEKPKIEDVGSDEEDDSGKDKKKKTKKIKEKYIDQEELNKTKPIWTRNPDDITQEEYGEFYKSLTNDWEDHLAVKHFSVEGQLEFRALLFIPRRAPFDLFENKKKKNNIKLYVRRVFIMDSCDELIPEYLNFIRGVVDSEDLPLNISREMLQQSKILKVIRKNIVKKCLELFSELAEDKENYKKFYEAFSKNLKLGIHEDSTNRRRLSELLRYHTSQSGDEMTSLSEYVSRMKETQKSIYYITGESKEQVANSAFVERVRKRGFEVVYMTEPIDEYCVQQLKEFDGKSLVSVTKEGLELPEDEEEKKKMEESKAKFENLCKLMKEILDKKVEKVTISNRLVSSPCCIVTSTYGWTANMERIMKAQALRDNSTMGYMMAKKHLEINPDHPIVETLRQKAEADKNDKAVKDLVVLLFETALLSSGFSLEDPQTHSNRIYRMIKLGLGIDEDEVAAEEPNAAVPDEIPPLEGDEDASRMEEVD
# Sequence of Mitochondrial import inner membrane translocase subunit TIM14, Q96DA6 (Q96DA6 whole entry): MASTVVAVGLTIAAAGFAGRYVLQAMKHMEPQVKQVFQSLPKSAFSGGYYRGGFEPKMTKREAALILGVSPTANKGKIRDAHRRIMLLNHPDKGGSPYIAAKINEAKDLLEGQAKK
substance,measurement,setting,value
"Alpha-enolase, P17182",listed as a hit,Gamma-enolase,yes
"Beta-soluble NSF attachment protein, P28663",listed as a hit,[1],yes
"DOMON domain-containing protein FRRS1L, B1AXV0",listed as a hit,Glutamate receptor 2,yes
"Fructose-bisphosphate aldolase A, P05064",listed as a hit,[2],yes
"Guanine nucleotide-binding protein G(I)/G(S)/G(T) subunit beta-2, P62879",listed as a hit,[3],yes
"Guanine nucleotide-binding protein G(I)/G(S)/G(O) subunit gamma-4, P50153",listed as a hit,[4],yes
"Guanine nucleotide-binding protein G(I)/G(S)/G(O) subunit gamma-5, P63218",listed as a hit,[5],yes
"Heat shock protein HSP 90-beta, P08238",listed as a hit,[6],yes
"Heat shock 70 kDa protein 4L, P48722",listed as a hit,[7],yes
"Hemoglobin subunit alpha, P01942",listed as a hit,[8],yes
"Programmed cell death protein 4, Q53EL6",listed as a hit,Histone H2B type 1-H,yes
"Neurocan core protein, P55066",listed as a hit,[9],yes
"Insulin receptor, P15208",listed as a hit,[10],yes
"Epidermal growth factor receptor substrate 15-like 1, Q60902",listed as a hit,Intersectin-1,yes
"Kinesin light chain 1, O88447",listed as a hit,[11],yes
same,listed as a hit,Kinesin light chain 2,yes
"Membrane-associated progesterone receptor component 1, O00264",listed as a hit,[12],yes
same,listed as a hit,[13],yes
"Rho-associated protein kinase 2, P70336",listed as a hit,[14],yes
"Transport and Golgi organization protein 1 homolog, Q8BI84",listed as a hit,[15],yes
"Microtubule-associated protein 1B, P14873",listed as a hit,[16],yes
"Mitochondrial import inner membrane translocase subunit TIM14, Q96DA6",listed as a hit,[17],yes
"Mitochondrial import inner membrane translocase subunit Tim22, Q9Y584",listed as a hit,[18],yes
"Basigin, P35613",listed as a hit,[19],yes
"Myosin-10, Q61879",listed as a hit,Myosin light chain 6B,yes
same,listed as a hit,Myosin-14,yes
same,listed as a hit,Myosin-9,yes
